Measurements from PubChem BioAssay (Tox21).
“And” between values parts separate entries of the source, which are not always exact repeats. Equal values may be shown once. More than one record can exist for a structure, and the calls need not agree. The source made the active and inactive calls. Entries that show only a call come without a potency. Unless noted, the call rests on the fitted dose curve; in most records, active means well fitted curve in the direction sought with a large enough effect in the repeat runs; inconclusive means weak or mixed curves; inactive means no such curve, though single readings can be large; an effect the other way counts as inactive or inconclusive.

Columns and labels:
[1] = qHTS assay to identify small molecule antagonists of the thyroid receptor (TR) signaling pathway (AID 743065); further: nearly all actives have a fitted effect of over 55% in size; further: potency means the concentration at half of the fitted maximal effect
How it was run: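 GH3.TRE-Luc rat pituitary cells carrying two TR response elements driving luciferase were plated for 4 h, given compound plus 1 nM T3 (final), and incubated 23.5 h at 37 C. ONE-Glo luminescence measured reporter inhibition; CellTiter-Fluor fluorescence tracked cytotoxicity.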

[2] = tested on: thyroid hormone receptor (rat, GH3 cells); test: qHTS assay to identify small molecule agonists of the thyroid receptor (TR) signaling pathway (AID 743066; calls by dose curve)
[3] = qHTS assay to identify small molecule antagonists of the estrogen receptor alpha (ER-alpha) signaling pathway - cell viability counter screen (AID 743074; calls by dose curve; further: nearly all actives have a fitted effect of over 45% in size)
[4] = qHTS assay to identify small molecule antagonists of the estrogen receptor alpha (ER-alpha) signaling pathway using the BG1 cell line - cell viability counter screen (AID 743081);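 further: compound given together with 17beta-estradiol as the ER stimulus; series mostly up to about 70 µM; nearly all actives have a fitted effect of over 45% in size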
Aromatase (Homo sapiens) = Aromatase (Homo sapiens) (UniProt P11511); test: qHTS assay to identify aromatase inhibitors (AID 743083); further: nearly all actives have a fitted effect of over 55% in size; further: potency means the concentration at half of the fitted maximal effect
[5] = qHTS assay to identify aromatase inhibitors - cell viability counter screen (AID 743084);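 further: cells stimulated with testosterone during compound exposure; nearly all actives have a fitted effect of over 55% in size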; further: potency means the concentration at half of the fitted maximal effect
[6] = target: Aryl hydrocarbon receptor (Homo sapiens) (UniProt P35869); test: qHTS assay to identify small molecule that activate the aryl hydrocarbon receptor (AhR) signaling pathway (AID 743085); further: nearly all actives have a fitted effect of over 15% in size; further: potency means the concentration at half of the fitted maximal effect;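 on activation: HG2L7.5c1 human HepG2 liver cells with stably integrated DRE-driven firefly reporter; series mostly up to about 70 µM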
How it was run: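 Reporter assay in engineered HepG2 line HG2L7.5c1, whose plasmid carries twenty dioxin responsive elements upstream of firefly luciferase. Treatment lasted 24 h at 37C; ONE-Glo luminescence gauged induction.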

[7] = qHTS assay to identify small molecule antagonists of the peroxisome proliferator-activated receptor gamma (PPARg) signaling pathway - cell viability counter screen (AID 743194); further: nearly all actives have a fitted effect of over 55% in size; further: potency means the concentration at half of the fitted maximal effect
How it was run: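 PPARg-UAS-bla HEK293H cells were plated, rested 5 h at 37 C, then treated with compounds plus rosiglitazone (50 nM final) for 17 h at 37 C; viability was then read by CellTiter-Glo luminescence after 30 min at room temperature.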

[8] = qHTS assay for small molecule agonists of the antioxidant response element (ARE) signaling pathway (AID 743202; active means well fitted activation curve with a large enough effect in the signal ratio in the repeat runs, not every such curve was filed as active; inconclusive means weak or mixed curves, or effect the other way; inactive means no such curve, though single readings can be large or run the other way; the % refers to the signal ratio; further: potency means the concentration at half of the fitted maximal effect)
How it was run: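 Read-out: LiveBLAzer B/G FRET substrate fluorescence after 2 h at room temperature, following 16 h compound treatment at 37 C of HepG2 cells carrying an ARE-driven beta-lactamase reporter.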

[9] = qHTS assay for small molecule activators of the heat shock response signaling pathway - cell viability counter screen (AID 743209); further: nearly all actives have a fitted effect of over 50% in size; further: potency means the concentration at half of the fitted maximal effect
How it was run: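 HSE-bla HeLa cells plated overnight, then exposed to Tox21 compounds (23 nL in DMSO) for 5 h at 37 C. After the bla reporter read, CellTiter-Glo was added in the same wells and luminescence read after 30 min at room temperature.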

[10] = qHTS assay for small molecule activators of the heat shock response signaling pathway (AID 743210; active means well fitted activation curve with a large enough effect in the signal ratio in the repeat runs, with a control signal flat, not every such curve was filed as active; inconclusive means weak or mixed curves; the % refers to the signal ratio; further: series mostly up to about 63 µM)
How it was run: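 HSE-bla HeLa cells (beta-lactamase reporter under heat shock response elements) were exposed to compounds for 5 h at 37 C, then loaded with LiveBLAzer B/G FRET substrate for 2.5 h at room temperature before fluorescence reading.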

[11] = qHTS assay for small molecule agonists of the antioxidant response element (ARE) signaling pathway - cell viability counter screen (AID 743203; calls by dose curve; further: nearly all actives have a fitted effect of over 55% in size; further: potency means the concentration at half of the fitted maximal effect)
How it was run: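 ARE-bla HepG2 cells were plated, rested 5 h at 37C/5% CO2, then exposed to compounds in DMSO for 16 h. Viability was read as CellTiter-Glo luminescence after 30 min at room temperature, in the same wells as the ARE screen.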

[12] = target: Estrogen receptor (Homo sapiens) (UniProt P03372); test: qHTS assay to identify small molecule antagonists of the estrogen receptor alpha (ER-alpha) signaling pathway (AID 743069; active means well fitted curve in the direction sought with a large enough effect in the signal ratio in the repeat runs, not every such curve was filed as active; inconclusive means weak or mixed curves, or effect the other way; inactive means no such curve, though single readings can be large or run the other way; the % refers to the signal ratio)
How it was run: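 HEK293 cells stably carrying an ER-alpha-UAS-bla beta-lactamase reporter were pre-cultured overnight in 2% charcoal-stripped FBS medium. Test compounds in DMSO were added together with 17beta-estradiol for 18 hr at 37C. Read-out was fluorescence after 2 hr with LiveBLAzer B/G FRET substrate at room temperature.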

[13] = target: Estrogen receptor (Homo sapiens) (UniProt P03372); test: qHTS assay to identify small molecule agonists of the estrogen receptor alpha (ER-alpha) signaling pathway (AID 743075; calls by dose curve; further: potency means the concentration at half of the fitted maximal effect)
[14] = target: Estrogen receptor (Homo sapiens) (UniProt P03372); test: qHTS assay to identify small molecule agonists of the estrogen receptor alpha (ER-alpha) signaling pathway using the BG1 cell line (AID 743079); further: nearly all actives have a fitted effect of over 20% in size; further: potency means the concentration at half of the fitted maximal effect
[15] = qHTS assay to identify small molecule antagonists of the estrogen receptor alpha (ER-alpha) signaling pathway using the BG1 cell line (AID 743080; calls by dose curve;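 further: BG1 cells stimulated with 17beta-estradiol alongside compound; nearly all actives have a fitted effect of over 25% in size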; further: potency means the concentration at half of the fitted maximal effect)
How it was run: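 Luminescence from a 4×ERE-luciferase reporter in BG1-Luc-4E2 cells served as read-out. Cells, pre-cultured 5 days in stripped-serum phenol-red-free medium, were exposed to compound with 17beta-estradiol co-stimulation for 21.5 h at 37 C.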

[16] = qHTS assay to identify small molecule that activate the aryl hydrocarbon receptor (AhR) signaling pathway - cell viability counter screen (AID 743086);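 further: HepG2 liver cells carrying the AhR DRE luciferase reporter; series mostly up to about 70 µM; nearly all actives have a fitted effect of over 45% in size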
How it was run: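 HepG2-AhR-luc (HG2L7.5c1) cells, 4000/well, were preincubated 5 h at 37C, exposed to compound in qHTS format for 24 hr at 37C, then given CellTiter-Fluor for 30 min; viability was read as fluorescence in the reporter wells.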

[17] = target: Peroxisome proliferator-activated receptor gamma (Homo sapiens) (UniProt P37231); test: qHTS assay to identify small molecule agonists of the peroxisome proliferator-activated receptor gamma (PPARg) signaling pathway (AID 743094; active means well fitted activation curve with a large enough effect in the signal ratio in the repeat runs, not every such curve was filed as active; inconclusive means weak or mixed curves, or effect the other way; inactive means no such curve, though single readings can be large or run the other way; the % refers to the signal ratio; further: potency means the concentration at half of the fitted maximal effect)
How it was run: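 GeneBLAzer PPARg UAS-bla HEK293H cells were plated, rested 5 h, then exposed to compounds for 17 h at 37C. Beta-lactamase activity was read by LiveBLAzer B/G FRET substrate fluorescence after 1 h at room temperature.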

[18] = target: Peroxisome proliferator-activated receptor gamma (Homo sapiens) (UniProt P37231); test: qHTS assay to identify small molecule antagonists of the peroxisome proliferator-activated receptor gamma (PPARg) signaling pathway (AID 743191; calls by dose curve; further: series mostly up to about 63 µM; nearly all actives have a fitted effect of over 30% in size)
How it was run: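 GeneBLAzer PPARg UAS-bla HEK293H cells carrying a UAS-driven beta-lactamase reporter were plated at 3000 cells/well, preincubated 5 h at 37C, then given compound for 17 h at 37C; LiveBLAzer B/G FRET substrate was read after 1 h at room temperature.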

Chain of Aromatase (Homo sapiens) (P11511 whole entry, looked up): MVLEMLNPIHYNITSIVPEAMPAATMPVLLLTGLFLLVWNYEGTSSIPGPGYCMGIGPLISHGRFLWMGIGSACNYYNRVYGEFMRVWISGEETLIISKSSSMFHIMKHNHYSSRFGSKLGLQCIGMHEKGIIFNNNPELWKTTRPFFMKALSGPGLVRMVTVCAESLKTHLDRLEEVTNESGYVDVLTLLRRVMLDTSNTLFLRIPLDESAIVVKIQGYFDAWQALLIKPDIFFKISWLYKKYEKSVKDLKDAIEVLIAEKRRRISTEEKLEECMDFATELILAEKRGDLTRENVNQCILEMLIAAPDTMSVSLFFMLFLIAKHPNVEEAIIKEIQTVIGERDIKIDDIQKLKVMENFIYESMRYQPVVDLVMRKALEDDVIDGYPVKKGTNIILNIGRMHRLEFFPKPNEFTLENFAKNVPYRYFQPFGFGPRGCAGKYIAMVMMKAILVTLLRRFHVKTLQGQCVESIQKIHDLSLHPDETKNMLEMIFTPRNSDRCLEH
Chain of Aryl hydrocarbon receptor (Homo sapiens) (P35869 whole entry, looked up): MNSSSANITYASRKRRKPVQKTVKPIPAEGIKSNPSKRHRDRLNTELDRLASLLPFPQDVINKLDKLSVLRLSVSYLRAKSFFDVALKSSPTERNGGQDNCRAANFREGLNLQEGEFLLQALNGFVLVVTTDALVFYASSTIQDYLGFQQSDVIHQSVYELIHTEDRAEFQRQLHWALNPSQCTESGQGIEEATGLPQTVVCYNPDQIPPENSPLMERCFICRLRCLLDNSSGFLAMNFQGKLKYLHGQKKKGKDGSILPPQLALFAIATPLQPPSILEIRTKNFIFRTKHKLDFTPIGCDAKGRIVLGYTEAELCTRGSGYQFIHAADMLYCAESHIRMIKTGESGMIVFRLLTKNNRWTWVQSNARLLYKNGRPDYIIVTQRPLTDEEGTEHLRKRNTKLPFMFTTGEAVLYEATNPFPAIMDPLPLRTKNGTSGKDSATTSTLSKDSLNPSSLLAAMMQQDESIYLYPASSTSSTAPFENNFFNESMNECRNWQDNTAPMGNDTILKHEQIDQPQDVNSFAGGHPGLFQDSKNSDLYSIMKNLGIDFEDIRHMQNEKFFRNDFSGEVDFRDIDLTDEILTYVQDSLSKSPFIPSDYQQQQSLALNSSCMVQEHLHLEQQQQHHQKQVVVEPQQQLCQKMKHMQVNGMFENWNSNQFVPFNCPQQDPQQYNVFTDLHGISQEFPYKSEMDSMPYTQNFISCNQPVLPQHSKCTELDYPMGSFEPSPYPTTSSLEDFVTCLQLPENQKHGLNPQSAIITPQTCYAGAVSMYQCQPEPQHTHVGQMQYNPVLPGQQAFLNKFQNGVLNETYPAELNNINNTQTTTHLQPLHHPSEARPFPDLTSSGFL
Chain of Estrogen receptor (Homo sapiens) (P03372 whole entry, looked up): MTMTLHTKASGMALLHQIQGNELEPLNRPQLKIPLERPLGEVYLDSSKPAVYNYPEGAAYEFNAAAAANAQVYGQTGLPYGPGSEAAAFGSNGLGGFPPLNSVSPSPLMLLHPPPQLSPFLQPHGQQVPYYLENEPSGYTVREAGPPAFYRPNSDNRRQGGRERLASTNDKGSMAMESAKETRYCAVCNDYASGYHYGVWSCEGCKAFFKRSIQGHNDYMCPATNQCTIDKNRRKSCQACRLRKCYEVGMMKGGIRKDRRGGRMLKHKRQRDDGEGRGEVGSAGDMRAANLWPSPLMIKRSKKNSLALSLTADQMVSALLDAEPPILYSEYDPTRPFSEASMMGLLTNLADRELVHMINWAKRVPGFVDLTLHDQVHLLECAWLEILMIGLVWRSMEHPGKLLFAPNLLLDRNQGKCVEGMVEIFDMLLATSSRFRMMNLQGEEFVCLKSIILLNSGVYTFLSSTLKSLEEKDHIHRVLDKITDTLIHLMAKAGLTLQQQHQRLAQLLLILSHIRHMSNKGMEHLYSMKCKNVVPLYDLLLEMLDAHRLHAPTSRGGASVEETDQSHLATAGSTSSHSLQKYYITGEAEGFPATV
Chain of Peroxisome proliferator-activated receptor gamma (Homo sapiens) (P37231 whole entry, looked up): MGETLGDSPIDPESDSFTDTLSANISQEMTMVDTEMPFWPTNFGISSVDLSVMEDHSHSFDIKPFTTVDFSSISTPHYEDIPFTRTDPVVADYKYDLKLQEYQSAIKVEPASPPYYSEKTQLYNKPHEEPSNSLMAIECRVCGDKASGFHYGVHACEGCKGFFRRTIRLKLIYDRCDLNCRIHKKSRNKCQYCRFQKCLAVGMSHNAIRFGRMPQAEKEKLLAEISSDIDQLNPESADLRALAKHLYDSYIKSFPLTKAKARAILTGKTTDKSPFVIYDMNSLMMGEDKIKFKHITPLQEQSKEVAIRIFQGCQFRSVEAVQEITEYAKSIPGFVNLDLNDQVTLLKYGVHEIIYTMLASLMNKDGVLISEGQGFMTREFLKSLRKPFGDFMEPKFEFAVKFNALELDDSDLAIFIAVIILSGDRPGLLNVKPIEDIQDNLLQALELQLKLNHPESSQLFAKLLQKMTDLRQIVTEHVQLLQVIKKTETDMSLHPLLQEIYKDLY

SMILES	Potency [1]	Potency [2]	Potency [3]	Potency [4]	Potency (Aromatase (Homo sapiens))	Potency [5]	Potency [6]	Potency [7]	Potency [8]	Potency [9]	Potency [10]	Potency [11]	Potency [12]	Potency [13]	Potency [14]	Potency [15]	Potency [16]	Potency [17]	Potency [18]
COc1c(Cl)c(Cl)c(Cl)c(Cl)c1Cl	inactive	inactive	inactive	inactive	inactive	inactive	inactive	inactive	inactive	inactive	inactive	–	–	–	–	–	–	–	–
Cc1cc2nc3c(=O)[nH]c(=O)nc-3n(C[C@H](O)[C@H](O)[C@H](O)CO)c2cc1C	inactive	inactive	inactive	–	–	–	–	inactive	–	inactive	inactive	inactive	–	–	–	–	–	–	–
Nc1ncnc2nc[nH]c12	–	–	inactive	inactive	inactive	inactive	inactive	inactive	inactive	inactive	inactive	–	inactive	inactive	inactive	inactive	inactive	inactive	–
CCCCCCCCCCCO	–	inactive	inactive	inactive	inactive and 27.3 µM (active)	inactive and 27.3 µM (active)	inactive	inactive	inactive	inactive and 43.6 µM (active)	–	inactive and 61.1 µM (active)	inactive	inactive	inactive	inactive	–	inactive	inactive
O=c1oc(=O)c2cc3c(=O)oc(=O)c3cc12	inactive	inactive	inactive	inactive	inactive	inactive	inactive	–	2.73 µM (active)	inactive	inactive	inactive	–	–	–	–	inactive	inactive	inactive
CCOC(=O)C(C#N)=C(c1ccccc1)c1ccccc1	inactive	inactive	inactive	inactive	inactive	inactive	inactive	inactive	–	inactive	inactive	–	–	–	–	–	inactive	inactive	–
c1cc(N(CC2CO2)CC2CO2)ccc1OCC1CO1 (stereo unspecified)	4.86 µM (active) and 3.86 µM (active)	inactive	inactive	inactive	24.4 µM (active) and 54.5 µM (active)	27.3 µM (active)	inactive	–	27.3 µM (active) and 19.3 µM (active)	–	–	–	–	inactive	inactive	–	–	–	–
CCCCCCCCCC(=O)OC	–	inactive	inactive	inactive	inactive	inactive	inactive	inactive	inactive	inactive	inactive	inactive	–	–	–	–	–	inactive	–
CC(C)OC(=O)C(C)(C)Oc1ccc(C(=O)c2ccc(Cl)cc2)cc1	–	–	inactive	inactive	inactive and 68.6 µM (active)	–	inactive	inactive	–	inactive	inactive	–	inactive	inactive	inactive	inactive and 61.1 µM (active)	–	–	–
CCCCC/C=C/C=C/C=O	–	inactive	inactive	inactive	inactive	inactive	inactive	38.6 µM (active) and 38.9 µM (active)	–	inactive	–	inactive	–	–	–	–	inactive	–	–
CC(=O)C1(C)CC2=C(CCCC2(C)C)CC1C (stereo unspecified)	inactive	inactive	inactive	inactive	inactive	inactive	inactive	inactive	inactive	inactive	inactive	–	–	–	–	–	inactive	inactive	–
c1ccc2sc(SSN3CCOCC3)nc2c1	–	inactive	inactive	inactive	5.44 µM (active)	6.84 µM (active)	30.6 µM (active)	inactive	–	inactive	–	–	inactive	inactive	inactive	inactive	–	5.48 µM (active)	–
CC(C)Oc1ccc2c(=O)c(-c3ccccc3)coc2c1	–	–	–	inactive	inactive	inactive	2.11 µM (active) and 4.73 µM (active)	–	–	inactive	inactive	inactive	–	–	–	–	–	inactive	–
C#C[C@]1(O)CC[C@H]2[C@@H]3CCc4cc(OC)ccc4[C@H]3CC[C@@]21C	–	inactive	inactive	inactive	–	inactive	inactive	inactive	–	inactive	inactive	inactive	–	19 nM [inconclusive] (active) and 30.9 nM [inconclusive] (active)	1.5 nM (active) and 0.8 nM (active)	inactive	inactive	inactive	–
COc1cc([C@@H]2c3cc4c(cc3[C@H](O)[C@H]3COC(=O)[C@H]23)OCO4)cc(OC)c1OC	–	inactive	–	inactive	inactive	inactive	–	inactive	–	inactive	inactive	inactive	–	–	–	–	inactive	–	inactive
